According to PubChem BioAssay AID588351 (The Scripps Research Institute Molecular Screening Center, 2011):
Out of some 1,900 compounds screened, about 1,600 (84%) were called active. So high a share suggests a set chosen from earlier hits. These entries were drawn from the full list. Unmarked numbers belong to inactive results.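 How the source made its calls: active means mean activation above a set limit taken from the primary screen (cut at about 8% in these data); inactive means the rest.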

Assay: frataxin promoter-driven luciferase activation – cell-based, luminescence, HEK293 lucGAA850, triplicate, confirmation (AID 588351);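 further: 0% = DMSO wells and 100% = 10 µM SAHA wells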
Details: HEK293 lucGAA850 FXN promoter luciferase reporter, 24 h; at 6 µM; hits give high values; 100% = activation by SAHA

SMILES	activation
O=C(COc1ccc(Cl)cc1Cl)NCCCNC(=O)c1cnccn1	7.43%
Cc1cc(C)nc(S/C=C/C(=O)c2ccccc2)n1	-19%
COc1ccc(-c2csc(Nc3ccc(O)cc3)n2)cc1	40.1% (active)
O=C1[C@H]2[C@@H](c3ccc(Cl)cc3)N3C(=O)N(c4cccc(F)c4)C(=O)[C@@]3(Cc3ccccc3)[C@H]2C(=O)N1C1CCCCC1	11.2% (active)
CCN(C[C@H]1N[C@@](CC)(C(=O)OC)[C@H]2C(=O)N(Cc3ccccc3)C(=O)[C@@H]12)S(=O)(=O)c1ccc(C(F)(F)F)cc1	10.5% (active)
CCOc1ccc(Nc2oc(Cc3ccccc3)nc2C#N)cc1	32.1% (active)
CN(C)S(=O)(=O)c1ccc2oc(SCC(=O)Nc3ccccc3F)nc2c1	44.6% (active)
c1ccc(-c2cc(-c3ccccc3)[nH]n2)cc1	43% (active)
Cc1cc(C)n2nc(CNS(=O)(=O)c3c(F)c(F)c(F)c(F)c3F)nc2n1	20.7% (active)
CC1(C(=O)NCc2cccc3ccccc23)CCN1Cc1ccc(-c2ccccc2)o1 (stereo not drawn)	11.9% (active)
O=C(NC1CCCC1)c1cc(-c2ccccc2)on1	67.8% (active)
CN(C)CCNC(=O)c1ccc(Cl)c2cc3ccccc3nc12	130% (active)
Cc1nc(-c2ccc(F)cc2)c(CC(=O)Nc2cc(S(=O)(=O)N3CCCCC3)ccc2C)s1	6.94%
O=C(CSc1cccc2cccnc12)N/N=C/c1cccnc1	10.9% (active)
COc1cc(/C=N/Nc2nc3ccccc3s2)ccc1O	34.8% (active)
Cc1noc(C)c1-c1ccc2ncnc(NC(C)c3ccco3)c2c1 (stereo not drawn)	20.1% (active)
CNc1nc(Nc2ccc(C)c(Cl)c2)nc(N)c1[N+](=O)[O-]	71% (active)
O=C(NCCCn1ccnc1)c1cc(-c2ccccc2)on1	127% (active)
CCC(=O)NC(=Nc1nc2ccccc2s1)NC(=O)CC	38.4% (active)
Cn1c(=O)n(C)c2cc(S(=O)(=O)N3CCCc4ccccc43)ccc21	11.8% (active)
CC1(Cc2cccc(C#N)c2)C(=O)Nc2ccc(-c3cccc(C(F)(F)F)c3)cc21 (stereo not drawn)	10.7% (active)
Fc1ccccc1/C=N/Nc1cc(N2CCCCC2)ncn1	43.1% (active)
COc1ccc(NC(=O)CSc2nc(SC)ns2)c(OC)c1	40.6% (active)
CC(C)c1ccc(NS(=O)(=O)c2cn(C)c(=O)n(C)c2=O)cc1	5.44%
Cc1ccc(-c2c3c(=O)n(C)c(=O)n(C)c3cn2-n2cnnc2)cc1	19% (active)

SMILES	activation
CC1CCc2sc3nc(N4CCN(CCO)CC4)n4ncnc4c3c2C1 (stereo not drawn)	21.9% (active)
O=C(CN(c1cc(C(F)(F)F)ccc1Cl)S(=O)(=O)c1ccccc1)NCc1cccnc1	8.52% (active)
Cc1ccc(-n2c(C)cc(/C=C(\C#N)C(=O)NCC3CCCO3)c2C)cc1 (stereo not drawn)	41.3% (active)
CC(C)CCC(C)NC(=O)c1ccc2nccnc2c1 (stereo not drawn)	25.6% (active)
COC(=O)[C@@]1(C)[C@H]2C(=O)N(Cc3ccccc3)C(=O)[C@H]2[C@H]2CN=C(SCC3CC3)N21	12.3% (active)
CCCCCOc1ccc(CSC2=NCCN2)cc1[N+](=O)[O-]	38.6% (active)
N#Cc1c(N)nc2c3c(sc(=N)c2c1N)NC(=O)CC3c1ccccc1Cl (stereo not drawn)	24.2% (active)
O=C(Nc1ccc2c(c1)OCCO2)c1cnccn1	25.8% (active)
COc1ccc(-n2cc(-c3ccccc3)c3c(=S)nc[nH]c32)cc1	11% (active)
COC(=O)c1ccc(CSc2nc3ccccc3c(=O)n2-c2cccc(OC)c2)o1	16.6% (active)
Cc1ccc(C2Nc3cccc4cccc(c34)N2)cc1	12.4% (active)
COCCn1c(=NC(=O)c2ccccc2[N+](=O)[O-])sc2cc(S(C)(=O)=O)ccc21	23.4% (active)
CC[C@]1(C(=O)OC)[C@H]2C(=O)N(Cc3ccccc3)C(=O)[C@H]2[C@H]2CN=C(SCc3ccc(C#N)cc3)N21	11% (active)
CCc1ccc(N(C(=O)c2csnn2)C(C(=O)NC2CCCCC2)c2ccncc2)cc1 (stereo not drawn)	12.1% (active)
O=C1[C@H]2[C@@H](c3ccc(F)cc3)N3C(=O)N(c4ccc(C(F)(F)F)cc4)C(=O)[C@@]3(Cc3ccccc3)[C@H]2C(=O)N1C1CCCCC1	16.2% (active)
CCCCn1c(SCC(=O)NCCc2ccc(OC)c(OC)c2)nc2c1c(=O)n(C)c(=O)n2C	8.75% (active)
C=C1c2c(Cl)ccc(O)c2C(O)=C2C(=O)[C@]3(O)C(O)=C(C(N)=O)C(=O)[C@@H](N(C)C)[C@@H]3[C@@H](O)C12 (stereo partly drawn)	15.5% (active)
CN1C(=O)/C(=C\c2cc(Br)cs2)c2ccccc21	38.3% (active)
COc1ccc(N(CCC#N)S(=O)(=O)c2ccc(Cl)cc2)cc1	3.78%
Nc1ccc(C(=O)Nc2ccccc2N)cc1	55.7% (active)
COc1ccccc1C1=Nc2cccc3cccc(c23)N1	7.84% (active)
O=c1[nH]cnc2c1c(-c1ccccc1)cn2-c1ccc(F)cc1	9.89% (active)
N#CC1=C(SCc2ccc(C#N)cc2)N=C(N)C(c2nc(-c3ccccc3)cs2)C12CCCCC2 (stereo not drawn)	17.6% (active)
CC(C)(C)N1C(=O)[C@H]2[C@@H](c3ccc(Br)cc3)N3C(=O)N(c4cccc(Cl)c4)C(=O)[C@@]3(C)[C@H]2C1=O	6.82%
C[C@@]12C(=O)N(c3cccc(Br)c3)C(=O)N1[C@H](c1ccc(Cl)cc1)[C@@H]1C(=O)N(C3CCCCC3)C(=O)[C@@H]12	5.12%

SMILES	activation
Cc1ccc(-c2nc3ccccc3[nH]c2=O)cc1	29.2% (active)
O=C1N=C(N2CCCC2)S/C1=C\c1cccc(Br)c1	20.9% (active)
Cn1c(CCN2CCCCCC2)nc2cc(NC(=O)Nc3ccccc3)ccc21	32.6% (active)
O=C(N/N=C/C=C/c1ccco1)c1cccs1	31.4% (active)
Cc1ccc(C(=O)NNc2ncnc3ccccc23)cc1	25.9% (active)
O=c1oc2ccccc2cc1-c1csc(Nc2ccc(O)cc2)n1	44.3% (active)
CCOc1ccc(N2C(=O)CC(N(CCc3ccc(OC)c(OC)c3)C(=S)Nc3ccccc3)C2=O)cc1 (stereo not drawn)	9.64% (active)
Cc1cc(C(=O)N/N=C\C(Br)=C\c2ccccc2)c(C)o1	26.2% (active)
CCCCc1ccc(NC(=S)N2CCCC(CO)C2)cc1 (stereo not drawn)	33.8% (active)
Cc1ccc2cc(/C=N/Nc3ccc(C(=O)O)cc3)c(Cl)nc2c1	44.5% (active)
COc1ccc(-c2nnc(SCC(=O)c3cccs3)o2)c(OC)c1	26.2% (active)
O=[N+]([O-])c1ccc(C=Nc2ccc(Cl)cc2Cl)s1	17.7% (active)
CC(C)c1cc(C(=O)N/N=C/C(Br)=C/c2ccccc2)n[nH]1	15.8% (active)
CCC1(CC)Cc2ccccc2-c2nc(CCl)[nH]c(=O)c21	1.84%
CC[C@@]12C(=O)N(c3ccccc3)C(=O)N1[C@H](c1ccc(Br)cc1)[C@@H]1C(=O)N(C(C)(C)C)C(=O)[C@@H]12	11.1% (active)
O=C(NCc1ccco1)c1ccc(Cn2c(=O)c3sccc3n(Cc3ccc(F)cc3)c2=O)cc1	6.19%
Cc1nnc(Sc2nc3c(c(=O)[nH]c(=O)n3C)n2Cc2ccccc2)s1	5.05%
COc1ccc(C2Nc3ccccc3C(=O)N2c2ccc(Cl)cc2)cc1Cn1cc([N+](=O)[O-])cn1 (stereo not drawn)	26.8% (active)
CN(C(=O)c1cc2c(=O)n3ccccc3nc2s1)C1CCCCC1	37.7% (active)
CC(Sc1nc2c([nH]c3ccccc32)c(=O)n1C)c1ccccc1 (stereo not drawn)	16.1% (active)
CC(C)(C)C(=O)c1cnc(Nc2ccccc2)s1	49.2% (active)
CCOC(=O)c1cc2cc(C)ccc2[nH]1	29.5% (active)
Cc1ccc(NC(=O)c2sc3nc(N)c(C#N)cc3c2N)cc1	27.4% (active)
Oc1ccccc1-c1cc(-c2ccc(Cl)cc2)n[nH]1	46.8% (active)
Cc1ccccc1Nc1c([N+](=O)[O-])ccc2nonc12	17% (active)

SMILES	activation
COc1ccc(Cl)cc1NC(=O)CN(C)C(=O)CCCc1c[nH]c2ccccc12	9.95% (active)
COc1ccc(/C=C/C(=O)Nc2ccc(C34CC5CC(CC(O)(C5)C3)C4)cc2)cc1OC	44.5% (active)
O=C(CC1NCCc2ccccc21)Nc1cccc(Cl)c1 (stereo not drawn)	26.7% (active)
CC1(C(=O)N/N=C/c2cc3c(cc2Br)OCO3)CC1(Br)Br (stereo not drawn)	15.3% (active)
CCCCNC(=O)N(O)C1N(/N=C/c2ccccc2O)C(=S)SC1(C)C (stereo not drawn)	14.1% (active)
Cc1cc(=O)oc(C)c1C(=O)NCc1ccc(F)cc1	4.06%
CC(C)(C)c1ccc(C(=O)NCc2ccco2)cc1	44.1% (active)
Cc1c(-c2ccccc2)nc(N)c(C#N)c1-c1cccs1	14.5% (active)
CCCNC(=O)c1c(Cl)cnn1-c1ccc(C)cc1	31.2% (active)
COc1ccccc1N1CCN(C(=O)c2cc(-c3ccc(Br)cc3)on2)CC1	2.35%
CC[C@]1(C(=O)OC)[C@H]2C(=O)N(Cc3ccccc3)C(=O)[C@H]2[C@H]2CN=C(SCc3ccccc3)N21	6.5%
CSc1nc(N)c(C#N)c(-c2ccccc2Cl)c1C#N	21.1% (active)
CN(C)C(=S)N=c1ssc(=S)n1Cc1ccco1	32.8% (active)
O=C(Nc1nnc(S(=O)(=O)N2CCCCCC2)s1)c1cccc(Br)c1	16.8% (active)
CCOC(=O)c1cc2c(=O)n3ccccc3nc2n(CC(C)C)c1=NC(=O)c1c(-c2c(F)cccc2Cl)noc1C	3.22%
COc1cc(C#Cc2ccc3cc(CCCO)oc(=O)c3c2)cc(OC)c1	44.9% (active)
Cc1cc(OCc2cc(C(=O)NCc3cc(C(C)C)no3)no2)cc(C)c1Cl	30.7% (active)
COc1ccc(-c2csc(Cc3nc(O)cs3)n2)cc1	-4.16%
Fc1ccc2nc(N3CCCCC3)sc2c1	27.8% (active)
CN(C)[C@@H]1C(=O)C(C(N)=O)=C(O)[C@@]2(O)C(=O)C3=C(O)c4c(O)ccc(Cl)c4[C@@H](O)[C@H]3C[C@@H]12	15.3% (active)
N#CCSc1nc2ccccc2c(=O)n1-c1ccccc1	16.2% (active)
COc1ccc2[nH]c(=O)c(CN(Cc3nnnn3CCc3ccccc3)CC3CCCO3)cc2c1 (stereo not drawn)	5.82%
COc1cccc(Nc2nc(N)c([N+](=O)[O-])c(NCc3ccco3)n2)c1	22.8% (active)
